Data reported in PubChem BioAssay AID720519 (National Center for Advancing Translational Sciences (NCATS), 2013).
Inconclusive results are not listed. Activity calls are given as the source filed them. The call rests on the fitted dose curve; in most records, active means well fitted activation curve with a large enough effect; inconclusive means small, poorly fitted or top-dose-only effect; inactive means flat fitted curve, though single readings scatter. Square brackets hold non-standard residues; d marks the D form. Peptide text beside a SMILES is read from it. ξ: configuration not given here. ξLac(3-iPr) = CC(C)CC(O)C(=O)O; NMeV = CN[CH](C(=O)O)C(C)C; NMeA = CN[CH](C)C(=O)O; βAla = NCCC(=O)O

assay: qHTS for Inhibitors of Cell Surface uPA Generation: Confirmatory Assay for Cherry-picked Compounds; settings: cell surface uPA activity generation, qHTS confirmation; series mostly up to 115 µM; inhibition: at the top concentration; on inhibition: 0% is about no effect
Description: The overall objective of this project is to perform a quantitative high throughput screen (qHTS) to identify novel compounds that inhibit the generation of cell surface urokinase activity. The urokinase plasminogen activator (uPA) is one of the two primary endogenous systems that mediate plasminogen activation into plasmin. Members of this system, including uPA and its receptor (uPAR), are overexpressed in several malignant tumors. This system plays a major role in adhesion, migration, invasion and metastasis of cancer cells. Small molecule inhibitors of the uPA system will serve as probes to understand the molecular mechanisms of the uPA cascade and better understanding the micro-environmental circumstances that facilitate the activation of plasminogen by uPA, and finally may provide novel candidate agents for anticancer drug therapy.
[…] […] Upon inhibition of the uPA activation cascade, the subsequent cell surface uPA activity-dependent translocation of LF into the cytoplasm is inhibited. ATP-Lite is used to measure intracellular ATP concentrations (measure cell viability) which remain increased if LF entry into the cytoplasm is inhibited. This validation assay was performed using a small set of cherry picked compounds. Activation of cell viability (increase in luminescence signal) due to inhibition of the cell surface uPA generation is the desired outcome of this assay.
NIH Chemical Genomics Center [NCGC]
NIH Molecular Libraries Probe Centers Network [MLPCN]
Assay Submitter (PI): Thomas Bugge, National Institute of Dental and Craniofacial Research, NIH
Cultured RAW 264.7 were dispensed into 1536-well clear bottom, white walled tissue culture plates at a density of 4000 cells/well and were incubated overnight (12-16 h) at 37 C in a 5% CO2 incubator. Serially diluted compounds (1:5 dilution) in 23 nl DMSO were added to cells (0.0024 uM to 3.83 uM final concentration). […] Compound and reagent-treated plates were incubated for 24 h at 37 C in a 5% CO2 incubator. Three microliter of PerkinElmer ATPlite was then added to each well and luminescence was detected using the PerkinElmer ViewLux plate reader for a 5 sec exposure.
Potency means the concentration at half of the fitted maximal effect.

Compound	inhibition	Potency
Cc1cc(C(=O)NP(=O)(N2CCOCC2)N2CCOCC2)c(C)n1C1CC1	1.26% (inactive)	
c1cncc(C2CCCCN2)c1 (stereo unspecified)	0.0289% (inactive)	
O=P1(NCCCl)OCCCN1CCCl (stereo unspecified)	-0.345% (inactive)	
O=c1[nH]c(=O)n(CCc2ccccc2)c(O)c1C=NC1CC1	-1.12% (inactive)	
O=c1[nH]c(=O)n(-c2ccc(Cl)cc2)c(O)c1C=Nc1ccc(S(=O)(=O)Nc2nccs2)cc1	-1.14% (inactive)	
O=C(c1ccc(F)c([N+](=O)[O-])c1)N1CC2CC(C1)c1cccc(=O)n1C2 (stereo unspecified)	-0.87% (inactive)	
COc1ccccc1NC(=O)N1C[C@@H]2C[C@@H](C1)c1cccc(=O)n1C2	0.817% (inactive)	
COc1ccc(-c2nn(CCC#N)cc2C(=O)Nc2ccccc2)cc1OC	-1.47% (inactive)	
CCCCCn1c(=O)c(C(=O)Nc2ccccn2)c(O)c2ccccc21	-3.37% (inactive)	
COC(=O)C1=C(c2cccc(OC)c2OC)C[C@@H]2CC[C@H]1N2C(=O)NC1CC1	-0.831% (inactive)	
CCOc1ccc(CN2CCN(C(=O)Cc3ccccc3)CC2)cc1	-2.65% (inactive)	
Cc1ncc(CN2CCCC(C(=O)c3cccc(OC(C)C)c3)C2)s1 (stereo unspecified)	-2.04% (inactive)	
Cc1ccccc1O	-0.088% (inactive)	
COc1ccccc1N1CCN(Cc2ccc(SC)cc2)CC1	-3.27% (inactive)	
FC(F)(F)Oc1ccc(NC2=NCCCS2)cc1	-1.26% (inactive)	
CCOC(=O)c1ccc(N=Cc2c(O)n(-c3ccc(OC)cc3)c(=S)[nH]c2=O)cc1	0.888% (inactive)	
CCC(C)C1NC(=O)C2CCCN2C(=O)C(CC(C)C)OC(=O)CCNC(=O)C(C)N(C)C(=O)C(C(C)C)N(C)C1=O (stereo unspecified) (cyclo([ξLac(3-iPr)]PI[NMeV][NMeA][βAla]); configuration not given here)		3.69 µM (active)
C[N+](C)(C)CCOC(=O)CBr	-2.83% (inactive)	
COc1ccc(-c2nn(CCC#N)cc2C(=O)Nc2cccc([N+](=O)[O-])c2)cc1OC	-1.4% (inactive)	
COCC(=O)N1Cc2ccccc2-n2nncc2C1	1.13% (inactive)	
Cc1ccc(-n2c(O)c(C=NCCN3CCNCC3)c(=O)[nH]c2=S)cc1	9.38% (inactive)	
